Source: PubChem BioAssay (EPA / NIEHS)
Inconclusive results are not listed. Active and inactive are the calls of the source. How the source made its calls: active means hit-call score of the fitted dose curve at least 0.9, where 1 is the maximum; inconclusive means response in the unintended direction; inactive means score below 0.9.

assay: ACEA_AR_antagonist_AUC_viability: ACEA Biosciences xCELLigence Real-Time Cell Analysis on Androgen Receptor Antagonism for Viability (AID 2283776);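 further: 22Rv1 human prostate cancer cells growing on impedance electrode plates; area under impedance growth curve at 80 h after dosing as viability; hits lower the growth signal relative to DMSO meaning cytotoxicity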
Outline: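 Impedance read-out (RT-CES): area under growth curve at 80 h post-dose, loss of signal scored vs DMSO baseline. 22Rv1 cells; 8-pt 1:4 series, top 100 uM final, ≤0.5% DMSO; biological duplicate.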

SMILES	outcome	AC50
CC(C)c1ccc2cc(C(C)C)ccc2c1	inactive	
O=C(C=Cc1ccccc1)OCc1ccccc1	inactive	
CCCCCCCC/C=C\CCCCCCCC(=O)O	inactive	
CNC(=S)NN	inactive	
CCCc1ccc(OC)cc1	inactive	
c1c[nH]cn1	inactive	
CC(=O)OC(C)C	inactive	
CCCCCCCCCCOS(=O)(=O)O	inactive	
Oc1ccc(Cl)cc1Cc1cc(Cl)ccc1O		8.53 µM (active)
CCCCC/C=C\CCC=O	inactive	
O=C(c1ccccc1)C1CCC1		0.391 µM (active)
CCN(CCC#N)c1ccc(N=Nc2c(Cl)cc([N+](=O)[O-])cc2Cl)cc1		3.41 µM (active)

assay: ACEA_ER_AUC_viability: ACEA Biosciences xCELLigence Real-Time Cell Analysis on Estrogen Receptor Agonism for Viability (AID 2283782);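 further: hit means loss of impedance signal meaning reduced cell growth or viability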
Outline: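 Continuous-exposure impedance cell analysis uses T-47D cells in charcoal-stripped serum, eight 1:4 dilutions topping at 100 uM final, biological duplicate. Area under the growth curve at 80 h is fitted against DMSO baseline.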

SMILES	AC50	outcome
O=[N+]([O-])C1(Br)COCOC1	8.14 µM (active)	
O=C(C=Cc1ccccc1)OCc1ccccc1		inactive
NC(CO)(CO)CO		inactive
CCCCCCCCCCC=CC#N	50 µM (active)	
CCCCCCCC/C=C\CCCCCCCC(=O)O	50 µM (active)	
CNC(=S)NN		inactive
CO[Si](OC)(OC)c1ccccc1		inactive
COc1cc(C)ccc1C(C)C		inactive
CCCc1ccc(OC)cc1		inactive
O=C1CCCC1		inactive
CCCCCC(C)O (stereo unspecified)		inactive
O=S(=O)(O)c1ccc2cc(O)c(S(=O)(=O)O)cc2c1	50 µM (active)	
CC(C)c1ccc(C#N)cc1	50 µM (active)	
CCCCCCOC(=O)C(C)CC (stereo unspecified)	66.7 µM (active)	
c1c[nH]cn1		inactive
CC(=O)OC(C)C		inactive
CC(=O)CC(N)=O		inactive

SMILES	AC50	outcome
CCCCCCCCCCOS(=O)(=O)O		inactive
Cc1ccc(N)c([N+](=O)[O-])c1		inactive
Cc1ccc(C(C)(C)C)cc1		inactive
C=CC(=O)OCCOC(=O)C=C	32.3 µM (active)	
Oc1ccc(Cl)cc1Cc1cc(Cl)ccc1O	17.7 µM (active)	
CCCCC/C=C\CCC=O		inactive
Cc1ccc2oc(=O)ccc2c1		inactive
C=C1[C@H]2CC[C@@H]3[C@H]2C(C)(C)CCC[C@]13C		inactive
Nc1ncn([C@@H]2O[C@H](CO)[C@@H](O)[C@H]2O)c(=O)n1	3.22 µM (active)	
O=CN1CCCCC1		inactive
O=C(c1ccccc1)C1CCC1		inactive
COc1ccc2nc(N)sc2c1		inactive
O=Nc1ccc(O)cc1		inactive
CC1(C)[C@H]2CC[C@]1(C)C(=O)C2		inactive
CCOC(=O)Cc1cccc2ccccc12	50 µM (active)	
CCN(CCC#N)c1ccc(N=Nc2c(Cl)cc([N+](=O)[O-])cc2Cl)cc1		inactive
COC(=O)c1ccccc1OC	50 µM (active)	
